# MgrA DNA FP – S. aureus MgrA activity modulators, primary screen, biochemical, S. aureus Newman, fluorescence polarization; MgrA-DNA binding; inhibition, % (no concentration beside the values); 84,000 tested, 0.13% active; in the data active = inhibition above about 30%, passing the limit was not always enough;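 also: 0% = protein plus DNA without compound and 100% = DNA alone without protein; higher means less MgrA bound to DNA so lower polarization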
# * = called active by the depositor; + = active, no number. The full list was thinned out, with hits kept by preference.
SMILES,MgrA DNA FP
N#Cc1c(-c2ccccc2)cc(-c2ccco2)c(C#N)c1N,9
O=C1c2cccc3c(N4CCNCC4)ccc(c23)C(=O)N1c1ccc(Cl)cc1,60*
O=C1NC(=O)N(c2ccccc2)C(=O)/C1=C\c1ccc(C(=O)O)cc1,5
COC(=O)c1ccc2c3c(cccc13)CC2,0
Nc1cc[n+](CC(O)CO)cc1 (stereo not drawn),56*
CC(C)C1Nc2ccc(C(=O)O)cc2C2C=CCC21 (stereo not drawn),21
COc1ccc2c3c(cccc13)C(=O)CC2,69*
O=C1c2cccc3c(N4CCCC4)ccc(c23)C(=O)N1c1ccccc1,2
O=C1NC(=O)N(C2CCCCC2)C(=O)/C1=C\C=C\c1ccco1,5
O=C(c1ccccc1)c1ccc2nc(-c3ccco3)c(-c3ccco3)nc2c1,63*
CC1CCCCN1C(=O)CSc1nnc(C2CCCCC2)o1 (stereo not drawn),-7
O=C(Nc1ccc2nc3c(=O)[nH]c(=O)[nH]c3nc2c1)C(F)(F)F,57*
OC1CCN(C(=S)NC2CCCC2)CC1,6
O=C1c2ccccc2C(=O)c2c1cccc2-c1cccc2c1C(=O)c1ccccc1C2=O,1
O=C(O)C1Nc2c(I)cccc2C2C=CCC12 (stereo not drawn),101*
Cc1cc(-c2ccccc2N)nc2ccccc12,-4
Nc1ccc(C(O)C(O)CO)cc1 (stereo not drawn),-3
C=Cc1c(C)/c2[n-]/c1=C\c1[n-]c(c(CC)c1C)/C=c1\[n-]c3c(c1C)C(=O)C(C(=O)[O-])C=3c1[n-]c(c(C)c1CCC(=O)[O-])\C=2.[Cu].[Na+].[Na+] (stereo not drawn),88*
NC(CO)C(=O)NNCc1ccc(O)c(O)c1O (stereo not drawn),6
Cc1occc(=O)c1Oc1ncc(C(F)(F)F)cc1Cl,2
O=C(CC(=O)N1CCCC1)N1CCCC1,-1
CC(C)CCNC(=O)C1CCN(C(=O)c2cc3sccc3n2Cc2ccc(F)cc2)CC1,1
CCOc1cccc(=O)c2c(C)n(-c3ccc(OC)cc3)c(C)c12,2
COc1cccc2c1C(=O)c1c(O)c3c(c(O)c1C2=O)C[C@@](O)(C(C)=O)C[C@@H]3OC1CC(N)C(O)C(C)O1 (stereo partly drawn),+
COC(=O)c1ccccc1CSc1ccccc1C(=O)O,1
SMILES,MgrA DNA FP
CCOC(=O)CCc1n[nH]c(=O)[nH]c1=O,2
CC1CN(C(=O)N2CCC(C(=O)O)CC2)c2cc(Cl)ccc2O1 (stereo not drawn),0
C=CCSc1nnc(-c2ccccc2)n1-c1ccccc1,2
CCOc1ccc(-c2cc(OC)c3c(C)oc(C)c3c(=O)c2)cc1,34
CC(C)n1c(-c2ccccc2)csc1=Nc1ccccc1,1
CC(C)(SC1CC(=O)N(c2ccccc2)C1=O)C(N)C(=O)O (stereo not drawn),-2
O=C1c2cccc3cc([N+](=O)[O-])cc(c23)C(=O)N1Cc1ccncc1,-1
O=c1c2c3nc4ccccc4nc3n(Cc3ccco3)c2ncn1Cc1ccco1,33
CC1=C/C(=N\S(=O)(=O)c2ccccc2)C=CC1=O,38
Cc1ccc(S(=O)(=O)N=C2C=CC(=O)C=C2)cc1,48*
O=C(O)c1cc(N2N=C(C(F)(F)F)/C(=C/c3ccc(-c4ccccc4)o3)C2=O)ccc1Cl,58*
CC1=NN(c2ccc(Cl)c(C(=O)O)c2)C(=O)/C1=C\c1ccc(-c2ccccc2C(=O)O)o1,3
CCSc1ccc2c3c(cccc13)C(=O)N(NCCO)C2=O,4
Cc1ccc(NC(=S)Nc2ccc3nc(-c4ccco4)c(-c4ccco4)nc3c2)cc1,80*
COc1cccc2c1C(=O)c1c(O)c3c(c(O)c1C2=O)C[C@@](O)(C(=O)CO)C[C@@H]3O[C@H]1C[C@H](N)[C@H](O)[C@H](C)O1,+
Cc1ccc(C)n1C(CC(=O)O)c1ccc2c(c1)OCO2 (stereo not drawn),53*
Cc1cc(C)nc(NCC(C)c2ccccc2)n1 (stereo not drawn),-3
O=S1(=O)CCC(N=Cc2ccc(-c3ccc(Br)cc3)o2)C1 (stereo not drawn),0
Cc1ccc2c(c1)C(=O)CCCC1C(=O)N2CCN1C(=O)c1ccccc1 (stereo not drawn),-2
CN(C)S(=O)(=O)c1ccc(C(=O)NCCc2ccccc2)cc1,-2
O=C(Cn1ncc2c1-c1ccccc1OC2)N1CCCCC1,8
O=C(/C=C/c1ccco1)Nc1cccc(NC(=O)/C=C/c2ccco2)n1,7
CNC(=S)Nc1ccc(C)cc1,-1
O=S(=O)(c1cc(Cl)c(Cl)s1)N1CCN(c2cc(C(F)(F)F)ccn2)CC1,2
CCOc1cc(/C=C/c2ccccc2OC)cc(=O)c2c(C)oc(C)c12,0
SMILES,MgrA DNA FP
O=C(O)CCN1C(=O)/C(=C/c2ccco2)SC1=S,51*
O=C(CN1CCN(C2CCCCC2)CC1)N(c1ccccc1)c1ccc(O)cc1,-30
O=S(=O)(c1ccc2nsnc2c1)N1CCCCC1c1cccnc1 (stereo not drawn),-2
COc1ccccc1CNC(=O)CCn1c(=O)c2ccccc2n(Cc2ccc(F)cc2)c1=O,0
CCOC(=O)Cc1cc(C)[nH]c1C(=O)OCC,-1
O=c1c2ccccc2c2ccccc2c(=O)n1Cc1cccnc1,3
O=C(O)c1cccc(-c2ccc(/C=c3/sc4nc5ccccc5n4c3=O)o2)c1,44*
O=C(CSc1ccc(S(=O)(=O)N2CCOCC2)cc1)NC1CCCCC1,4
CCOC(=O)c1cnn(C(=O)c2c(C)nc3ccccn23)c1N,-1
Clc1nc2ncccc2nc1-c1ccccc1,0
O=C(Nc1ccc(S(=O)(=O)N2CCCCCC2)cc1)C1CC(=O)N(c2ccccc2)C1 (stereo not drawn),-1
CCOC(=O)CCc1c(CC(=O)OCC)c[nH]c1/C=N/O,61*
O=C(/C=C/c1ccccc1)/C=C/c1ccco1,33
O=C1c2cccc3c([N+](=O)[O-])ccc(c23)C(=O)N1Cc1cccnc1,60*
COc1cccc(N2C(=O)NC(=O)/C(=C\c3ccc(OC)c([N+](=O)[O-])c3)C2=O)c1,3
Cc1cccc(N2C(=O)c3cccc4c(N5CCNCC5)ccc(c34)C2=O)c1,30
Cc1ccccc1NC(=S)NNC(=O)CCc1ccc(O)cc1,-1
N#CC1(C#N)[C@H](c2ccoc2)[C@@H](C(=O)Oc2ccccc2)N2c3ccccc3C=C[C@@H]21,0
CC(C(=O)O)N1C(=O)/C(=C/c2ccco2)SC1=S (stereo not drawn),38
COC(=O)C1=C(C)N(c2ccc(N(C)C)cc2)C(C)=C(C(=O)OC)C1c1ccccc1,-1
CCOC(=O)CS(=O)c1nc2c(c(C(F)(F)F)n1)CCc1ccccc1-2 (stereo not drawn),1
CCOc1ccccc1C(=O)N(C)c1ccccc1,-1
O=C(O)C=Cc1ccc(O)c(O)c1,4
COC(=O)c1ccsc1N,71*
Cc1cc(C)n(-c2ccc(C(=O)OCC(=O)Nc3c(Cl)cccc3Cl)cc2)n1,1
SMILES,MgrA DNA FP
CCOC(=O)c1c(C)c(-c2ccccc2)n(CC(=O)N(CC)CC)c1C,-1
CN(C)c1ccc2c3c(cccc13)C(=O)N(c1nc3ccccc3[nH]1)C2=O,10
CN(C)C(=O)CCCOc1ccccc1,-1
Cc1ccc(NC(=O)CC(CC(=O)O)c2ccccc2)cc1Cl (stereo not drawn),0
COc1ccc(S(=O)(=O)CC(C)(O)CS(=O)(=O)c2ccc(OC)cc2)cc1,-2
C=CCNC(=S)Nc1c(C)nn(CC)c1C,-2
COc1cc(/C=C2\CCc3ccccc3C2=O)cc(OC)c1OC,-2
Cc1ccc(-c2nn(-c3ccccc3)cc2/C=C2\SC(=S)NC2=O)cc1,4
COc1cc(/C=C2/C(=O)N(c3ccc(F)cc3)N=C2C)ccc1OCc1ccc(F)cc1,2

# From PubChem BioAssay
